Among all 1,500 compounds or so, about 1,400 (93%) were called active. How the calls were made is not given here. The set was probably picked from earlier hits. Only a sample is shown. Entries with a potency or affinity are not part of this list.
Test: growth suppression of beta-catenin-knockout colon cells, dose response, cell-based, HCT116, human colon tumor (AID 1045)
Conditions: CellTiter-Glo, 60 h; series mostly up to 30 µM

outcome, inactive:
c1ccc(-c2cc3n(c2)CCc2ccccc2-3)cc1
CC(C[N+](C)(C)C)OC(N)=O (configuration not stated)
CC1CCN(CC(=O)N2c3ccccc3CCc3ccccc32)CC1
O=C(CSc1nnc(-c2ccccc2Cl)o1)Oc1ccc(Br)cc1
Cc1ccc(C(=O)Nc2ccccc2C(=O)NC(C(=O)O)C(C)C)cc1 (configuration not stated)
CCOC(=O)Nc1ccc(C)cc1Br
Cc1nn(C(=O)N2CCOCC2)c(C)c1C
O=S(=O)(NCCc1csc(-c2cccnc2)n1)c1ccc2c(c1)OCCO2
CCOc1ccccc1NC(=O)Cn1cnc2c(nnn2-c2cccc(OC)c2)c1=O
COCCn1c(=NC(=O)CSCC(=O)Nc2cc(C)on2)sc2cc(C(=O)OC)ccc21
CCOc1c(OC)ccc2c3c(c(=O)oc12)CCCC3
CCOc1ccc(C2/C(=C(\O)c3c(C)[nH]c(C(=O)OC)c3C)C(=O)C(=O)N2CCN(C)C)cc1 (configuration not stated)
COC(=O)c1cn(NC(=O)c2cc(OC)c(OC)c(OC)c2)c(=O)c2ccccc12
Cc1[nH]nc2c1C(c1ccsc1C)C(C#N)=C(N)O2 (configuration not stated)
CC(C)CCCCCCNC(=S)Nc1ccc(S(=O)(=O)N2CCOCC2)cc1
CC(=O)c1c(C)nc(-c2ccc(Cl)cc2Cl)n1O
Cc1cc(NC(=O)CSc2nc(-c3cccnc3)ccc2C#N)no1
[N-]=[N+]=NC1C[C@H](n2ccc(=O)[nH]c2=O)O[C@@H]1CO (some centres not stated)
COC(=O)c1cccc(N2C(=O)C(Cl)=C(N3CCOCC3)C2=O)c1
CS(=O)(=O)c1nc(-c2cccs2)cc(C(F)(F)F)n1
N#CC(c1ccc(Cl)nn1)c1ccc(Cl)cc1Cl (configuration not stated)
CCCCN(C)C(=O)C1CCC(=O)N(c2cc(OC)c(OC)c(OC)c2)C1c1ccc(OC)cc1 (configuration not stated)
COCCNC(=O)NC1(C(F)(F)F)Oc2ccc(Cl)cc2O1 (configuration not stated)
O=C(NCc1ccc(F)cc1)C1C2C=CC3(CN(Cc4cccnc4)C(=O)C13)O2 (configuration not stated)
COC(=O)c1ccc(/C=C(\C#N)C(=O)NC(C)c2ccccc2)cc1 (configuration not stated)
COC(=O)c1ccc(Oc2nc(C(N)=O)cc(-c3ccccc3)n2)cc1
CC(C)(C)c1ccc(CNc2ccc([N+](=O)[O-])cn2)cc1
Cc1ccc(CNc2ccc(O)cc2)cc1
CCN(CCNC(=O)Nc1ccc(Cl)cc1)c1ccccc1
O=C(c1nnc(Cc2ccc(Cl)cc2)o1)N1CCc2ccccc2C1
CN1CCN(c2nc(N3CCN(c4ccccc4)CC3)ncc2F)CC1
CNC(=O)C1C(=S)NC(N)=C(C#N)C1c1ccccc1 (configuration not stated)
CCC(Sc1nc2sc(C(=O)OC)c(C)c2c(=O)n1N)C(=O)N(CC)CC (configuration not stated)
Cc1cc(NS(=O)(=O)c2ccccc2)cc(Cl)c1O
O=C(NNc1nc2cc3c(cc2s1)OCO3)c1cccc(F)c1
COc1ccc(C(=O)OC2CCN(c3ncc(C(F)(F)F)cc3Cl)CC2)cc1
COc1ccc(CCN2C(=O)CN(Cc3ccccc3)CC2=O)cc1OC
O=C(NCCOc1ccccc1)C(c1ccccc1)c1ccccc1
Cc1cc2ncn(C(=O)N3CCC(C)CC3)c2cc1C
COC(C)(C)[C@H](O)COc1c2ccoc2cc2oc(=O)ccc12
CCOC(=O)c1[nH]c2ccc(OC)cc2c1NC(=S)N1CCN(c2ccccc2)CC1
Oc1ccc(C=Nc2ccc3ncccc3c2)c(O)c1
CCN(CC)S(=O)(=O)c1ccc(-c2nnc(SCc3nnc(-c4ccccc4)o3)o2)cc1
CN(C)c1nn(C(=O)Nc2cccc(C(F)(F)F)c2)cc1-c1ccccc1
O=C(Nc1cccc(C(F)(F)F)c1)C12CC3CC(CC(C3)C1)C2
CCCCCn1c(Sc2ccccc2)nc2c1c(=O)[nH]c(=O)n2C
CC(C(=O)NC(=O)NCc1ccccc1)N1C(=O)c2ccccc2C1=O (configuration not stated)
Cc1cc(NC(=O)Cn2c(=O)n(Cc3ccccc3)c(=O)c3ccccc32)no1
Cc1cc(Cl)ccc1N=c1ssnc1Cl
CCN(CC)C(=O)CCCOc1ccc(Cl)cc1Cl
O=C(Nc1cccc2ccccc12)N1CCN(Cc2ccc3c(c2)OCO3)CC1
COc1ccc(C(C)=O)cc1CSc1nc2ccccc2o1
CCOC(=O)C1=C(C)NC(=S)N(C(C)=O)C1c1ccc(Cl)cc1 (configuration not stated)
Cc1cc(C)c2c(=O)n(CC(=O)N3CCC(Cc4ccccc4)CC3)sc2n1
Cc1sc2c(=O)n3c(nc2c1C(=O)NCCCN1CCOCC1)CCCCC3
CCCCNS(=O)(=O)c1ccc2nc(-c3cccnc3)cc(C(=O)NC3CC3)c2c1
O=C(NCc1ccccn1)c1c(O)c2cccc3c2n(c1=O)CC3
CNC(=S)N/N=C(\C)c1ccc(N2CCOCC2)cc1
COc1cccc(OCC(=O)NN=C2c3ccccc3-c3ccccc32)c1
O=C(CSc1ncnc2c1nnn2-c1ccc(F)cc1)NCC1CCCO1 (configuration not stated)
Cc1cc(NC(=O)c2sc(Nc3cccc(C(F)(F)F)c3)nc2N)no1
COc1ccc(Nc2oc(COc3ccc(Cl)cc3)nc2C#N)cc1
CCCn1c(SCC(=O)c2ccc3c(c2)NC(=O)CO3)nc2ccccc21
C=CCNc1nc(Nc2ccc(-c3nc4ccccc4o3)cc2)nc(N2CCOCC2)n1
CCOC(=O)c1c(C2COc3ccccc3O2)csc1NC(=O)c1ccccc1 (configuration not stated)
O=C(CCNc1cc(Cl)cc(Cl)c1)c1ccco1
O=C(NCc1ccc2c(c1)OCO2)c1ccc2c(c1)C(=O)N(CC1CCCO1)C2=O (configuration not stated)
COC(=O)COc1ccc(S(=O)(=O)NCc2ccncc2)cc1
C=CCNC(=O)c1ccccc1NC(=O)c1ccccc1C
CCOc1ccc(N(CC(=O)NC2CCCCCC2)S(=O)(=O)c2c(C)noc2C)cc1
Nc1c(NCCN2CCOCC2)c2ccccc2oc1=O
COc1cccc2cc(C(=O)N(C)C)c(=O)oc12

— PubChem BioAssay AID1045 (SRMLSC, 2008)
